Structures can show the parent of a compound that is named as a salt. ± gives the standard deviation.

For this test, the system named is THP-1 macrophages infected with Mycobacterium tuberculosis H37Rv. The test can be described thus: intracellular M.tb growth inhibition relative to DMSO (0) and 4 uM bedaquiline (100); higher = stronger inhibition of intracellular bacterial growth. As to conditions: 10 µM; 4 days. Here is the method: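 OICR kinase inhibitor library screened in duplicate at 10 uM against THP-1 macrophages (PMA-differentiated) infected with M. tuberculosis H37Rv-pTEC27 (tdTomato RFP), 4 days at 37 C. Rows with complete host cell loss (placeholder inhibition 0, cell loss 100) were removed.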
Regarding `c1ccc(-c2n[nH]c3c2oc2ccccc23)cc1`, the “intracellular M.tb growth inhibition” value was 7.69 ± 11%.
The same measure for `N#C/C(=C\c1ccc(O)c(O)c1)C(=O)Nc1ccccc1`: -35.4 ± 5.2%; for `O=c1oc2c(O)c(O)cc3c(=O)oc4c(O)c(O)cc1c4c23` [Ellagic acid]: -20.9 ± 30%; for `NC(=O)c1ccc(-c2nc(-c3ccc4c(c3)OCCO4)c(-c3ccccn3)[nH]2)cc1`: -106 ± 81%.
The same measure for `N#C/C(=C\c1ccc(O)c(O)c1)C(=O)NCc1ccccc1`: 9.47 ± 28%.
Under `Cc1cccc(-c2nn(C(=S)Nc3ccccc3)cc2-c2ccnc3ccccc23)n1` stands 17.7 ± 18%; under `Cc1cc(Nc2cc(C)c(C#N)c(NC(C)CCCC(C)(C)O)n2)n[nH]1` (stereo not given) [TC-A 2317 hydrochloride], -257 ± 200%.
Take `Nc1cccc(-c2cc3c(Oc4cccc(O)c4)ncnc3[nH]2)c1`: the “intracellular M.tb growth inhibition” value was -14.2 ± 26%.
Under `CO[C@H]1C[C@@H]2CC[C@@H](C)[C@@](O)(O2)C(=O)C(=O)N2CCCC[C@H]2C(=O)O[C@H]([C@H](C)C[C@@H]2CC[C@@H](OCCO)[C@H](OC)C2)CC(=O)[C@H](C)/C=C(\C)[C@@H](O)[C@@H](OC)C(=O)[C@H](C)C[C@H](C)/C=C/C=C/C=C/1C` [Everolimus] stands 3.03 ± 13%.
Under `O=c1cc(N2CCOCC2)oc2c1ccc1ccccc12` stands 19.8 ± 4.3%; under `Cc1c(NC(=O)OC[C@@H]2COCCN2)cn2ncnc(Nc3ccc4c(cnn4Cc4cccc(F)c4)c3)c12`, 48.3 ± 10%.
The same measure for `CC#CC(=O)Nc1ccc2ncnc(Nc3cccc(Br)c3)c2c1`: 3.12 ± 4.4%; for `CCCCCCCC(=O)OCCOC(=O)CCCCCCC` [Dioctanoylglycol]: 0.763 ± 3%.
In the case of `C=CCn1c(=O)c2cnc(Nc3ccc(N4CCN(C)CC4)cc3)nc2n1-c1cccc(C(C)(C)O)n1`, the “intracellular M.tb growth inhibition” value was -188 ± 280%.
The same measure for `COc1cc(OC)c(C=C2C(=O)Nc3ccccc32)c(OC)c1`: 4.9 ± 6.5%.
Turning to `O=c1c(-c2ccc(O)cc2)coc2cc(O)cc(O)c12` [Genistein], the “intracellular M.tb growth inhibition” value worked out at 10.7 ± 10%.
Under `NC(=O)c1ccc(-c2nc(-c3ccccn3)c(-c3ccc4c(c3)OCO4)[nH]2)cc1` stands 17.9 ± 36%.
The same measure for `COc1cc(Nc2c(C#N)cnc3cc(OCCCN4CCN(C)CC4)c(OC)cc23)c(Cl)cc1Cl` [Bosutinib]: 109 ± 1.8%; for `COc1cc(/C=C(\C#N)C(N)=O)cc(CSc2nc3ccccc3s2)c1O`: 21 ± 6.4%; for `CC#CC(=O)Nc1cc2c(Nc3ccc(F)c(Cl)c3)ncnc2cn1`: -68.3 ± 97%.
The same measure for `CC1(C)CNc2cc(NC(=O)c3cccnc3NCc3ccncc3)ccc21` [Motesanib diphosphate salt]: 44.9 ± 27%; for `CO[C@@H](C(=O)N1Cc2[nH]nc(NC(=O)c3ccc(N4CCN(C)CC4)cc3)c2C1)c1ccccc1`: -228 ± 250%; for `Nc1nc(Nc2ccc(S(N)(=O)=O)cc2)nn1C(=S)Nc1c(F)cccc1F` [Cdk1/2 Inhibitor III]: -193 ± 240%.
As to `CN(C)c1ccc(/C=C2/C(=O)Nc3ccccc32)cc1`, the “intracellular M.tb growth inhibition” value was determined as 5.91 ± 3.3%.
Take `c1ccc(-c2[nH]ncc2-c2ccnc3ccccc23)nc1`: the “intracellular M.tb growth inhibition” value turned out to be 2.68 ± 17%.
The same measure for `Cc1cnc(-c2cnc(NCCNc3ccc(C#N)cn3)nc2-c2ccc(Cl)cc2Cl)[nH]1`: 7.29 ± 24%.
The same measure for `COc1cc2nccc(Oc3ccc(NC(=O)C4(C(=O)Nc5ccc(F)cc5)CC4)cc3)c2cc1OC`: 94.8 ± 23%.
The same measure for `CN(C)Cc1cccc(N=C(c2ccccc2)c2c(O)[nH]c3cc(C(=O)N(C)C)ccc23)c1`: -213 ± 320%.
On to `Cn1cncc1[C@@](N)(c1ccc(Cl)cc1)c1ccc2c(c1)c(-c1cccc(Cl)c1)cc(=O)n2C` [Tipifarnib], for which the “intracellular M.tb growth inhibition” value amounted to 3.85 ± 56%.
On to `COc1nccc(-c2c(-c3ccc(F)cc3)ncn2C2CCC(O)CC2)n1` (stereo not given), for which the “intracellular M.tb growth inhibition” value turned out to be 1.01 ± 15%.
Under `COc1cc2c(N3CCN(C(=O)Nc4ccc(OC(C)C)cc4)CC3)ncnc2cc1OCCCN1CCCCC1` stands 53 ± 8%; under `COc1cc2ncnc(Nc3cccc(Cl)c3)c2cc1OC` [Tyrphostin AG 1478 mesylate], 2.11 ± 14%.
Under `Nc1nccc(Oc2ccc(NC(=O)c3c[nH]cc(-c4ccc(F)cc4)c3=O)cc2F)c1Cl` stands 37 ± 33%; under `C/C(=N\N=C(N)N)c1ccc(NC(=O)c2cc3cccc([N+](=O)[O-])c3[nH]2)cc1`, -73 ± 67%.
Under `O=C(O)c1cc(N(Cc2ccccc2O)Cc2cc(O)ccc2O)ccc1O` [Lavendustin A] stands 10.4 ± 41%.

The values are drawn from the supplement of paper PMC7530171.
